In PubChem BioAssay (EPA / NIEHS):
Results filed as inconclusive are left out. Activity calls are given as the source filed them. The calls were made as follows, unless noted: active = hit-call score of the fitted dose curve at least 0.9, where 1 is the maximum; inactive = score below 0.9.

Assays:
[1] = target: Paired box protein Pax-6 (Homo sapiens) (UniProt P26367); assay: ATG_Pax6_CIS: Attagene CIS-FACTORIAL HepG2 Assay for human Paired Box 6 (PAX6) (AID 2282956); settings: HepG2 CIS-FACTORIAL PAX6 reporter transcription, RNA readout; actives raise or lower the signal
Summary of the method: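 Readout: reporter transcript fluorescence after RT-PCR and capillary electrophoresis. Cells: HepG2, transiently transfected with cis-regulated MRTUs. Exposure 24 h. Gain or loss of signal fitted bidirectionally relative to DMSO.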

[2] = ATG_PXRE_CIS: Attagene CIS-FACTORIAL HepG2 Assay for human Pregnane X Receptor Element (PXRE) (AID 2282957); settings: HepG2 Attagene CIS-FACTORIAL PXRE reporter, mRNA; actives raise or lower the signal
Summary of the method: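 Reporter transcripts under endogenous PXR-responsive cis-regulation quantified from total RNA of transfected HepG2 cells 24 h post-dosing, via RT-PCR with fluorescent primer extension and capillary electrophoresis. Gain or loss of signal fitted against DMSO baseline.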

[3] = ATG_PPRE_CIS: Attagene CIS-FACTORIAL HepG2 Assay for human Peroxisome Proliferator-activated Response Element (PPRE) (AID 2282958); settings: HepG2 PPRE cis-element reporter, Attagene transcription factor profiling; actives raise or lower the signal
Summary of the method: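 PPRE activity in HepG2: transient cis-reporter transfection, 24 h compound incubation, reporter mRNA by RT-PCR and CE fluorescence; gain/loss fitted against DMSO.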

[4] = ATG_Sox_CIS: Attagene CIS-FACTORIAL HepG2 Assay for human SRY-box transcription factor (SOX) (AID 2282960); settings: HepG2 Attagene cis-factorial SOX reporter, mRNA; actives raise or lower the signal
Summary of the method: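 HepG2, cis reporter units, 24 h exposure. Reporter mRNA: RT-PCR → FAM labelling → HpaI → CE fluorescence. Bidirectional fit vs DMSO.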

[5] = target: Transcription factor Sp1 (Homo sapiens) (UniProt P08047); assay: ATG_Sp1_CIS: Attagene CIS-FACTORIAL HepG2 Assay for human Specificity Protein 1 (Sp1) (AID 2282961); settings: HepG2 Sp1 cis-reporter transcription, actives raise or lower the signal
Summary of the method: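 Liver-derived HepG2 cells, cis-element reporter library, 24 h treatment; RNA isolated, cDNA amplified with reporter-specific primers, FAM-labeled fragments sized on capillary analyzer. DMSO baseline, bidirectional curve fit.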

[6] = ATG_SREBP_CIS: Attagene CIS-FACTORIAL HepG2 Assay for human Sterol Regulatory Element Binding (SREBP) (AID 2282962); settings: HepG2 Attagene cis-factorial SREBP reporter, mRNA; actives raise or lower the signal
Summary of the method: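 Readout: fluorescent reporter-transcript peaks resolved by capillary electrophoresis after RT-PCR. Cells were human HepG2 carrying transfected cis-promoter reporter constructs, dosed for 24 h. Gain or loss of signal was fitted against DMSO controls.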

[7] = target: Signal transducer and activator of transcription 3 (Homo sapiens) (UniProt P40763); assay: ATG_STAT3_CIS: Attagene CIS-FACTORIAL HepG2 Assay for human Signal Transducer and Activator of Transcription 3 (STAT3) (AID 2282963); settings: HepG2, Attagene cis-factorial STAT3 reporter transcription; actives raise or lower the signal
Summary of the method: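 Fluorescence intensity of 6-FAM-labelled reporter fragments, separated by capillary electrophoresis after RT-PCR, gave the signal. Cells were HepG2 transfected with cis-element reporter units and treated 24 h; fitting was bidirectional relative to DMSO.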

[8] = ATG_TA_CIS: Attagene CIS-FACTORIAL HepG2 Assay for human TA Basal Promoter (AID 2282964); settings: HepG2 Attagene CIS-factorial TA basal promoter reporter; actives raise or lower the signal
Summary of the method: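 Steps: transfect HepG2 with MRTUs; dose 24 h; isolate RNA, DNase-treat, reverse-transcribe; PCR and FAM-label reporter cDNA; digest with HpaI 2h at 37 C; run capillary electrophoresis. Activity fitted both directions against DMSO.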

[9] = ATG_TCF_b_cat_CIS: Attagene CIS-FACTORIAL HepG2 Assay for human T-Cell-Factor with beta-catenin (TCF/b-cat) (AID 2282965); settings: HepG2 TCF/beta-catenin cis-reporter transcription, actives raise or lower the signal
Summary of the method: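 Cells of the HepG2 line carry transiently transfected reporter units whose promoters respond to endogenous factors. Twenty-four hours post-dosing, reporter mRNA induction is measured by fluorescent RT-PCR and capillary electrophoresis, with DMSO as baseline.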

[10] = ATG_TAL_CIS: Attagene CIS-FACTORIAL HepG2 Assay for human TAL Basal Promoter (AID 2282966); settings: HepG2 Attagene cis-factorial TAL promoter reporter; actives raise or lower the signal;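 also: background control endpoint measuring basal TAL promoter reporter mRNA not a specific factor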
Summary of the method: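 Background-control endpoint: basal TAL promoter reporter transcripts in transiently transfected HepG2, measured 24 h after dosing. Read-out by RT-PCR with fluorescent primer extension and capillary electrophoresis; gain or loss of signal fitted relative to DMSO.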

[11] = ATG_TGFb_CIS: Attagene CIS-FACTORIAL HepG2 Assay for human Transforming Growth Factor (TGF) (AID 2282967); settings: HepG2 Attagene CIS TGFb reporter, mRNA transcription; actives raise or lower the signal
Summary of the method: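 Cells were dosed for 24 hours, after which total RNA was reverse-transcribed and reporter sequences amplified, labeled and sized by capillary electrophoresis. Activity was fitted in both directions against DMSO.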

[12] = ATG_VDRE_CIS: Attagene CIS-FACTORIAL HepG2 Assay for human Vitamin D Receptor Element (VDRE) (AID 2282968); settings: HepG2 VDRE cis-reporter transcription, actives raise or lower the signal
Summary of the method: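 Compounds were applied for 24 h to HepG2 cells transfected with promoter-regulated reporter units. Total RNA was reverse-transcribed, and reporter amplicons were fluorescently labelled and sized by capillary electrophoresis.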

[13] = target: Estrogen receptor (Homo sapiens) (UniProt P03372); assay: ATG_ERa_TRANS: Attagene TRANS-FACTORIAL HepG2 Assay for human Estrogen Receptor alpha (ERa) (AID 2282970; active = hit-call score of the fitted dose curve at least 0.9, where 1 is the maximum); settings: HepG2 Attagene TRANS ERa GAL4 reporter, mRNA
Summary of the method: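 Reporter transcripts were measured 24 h after dosing by RT-PCR with fluorescent primer extension and capillary electrophoresis. The system is transiently transfected HepG2 expressing exogenous NR-Gal4 chimeras driving GAL4-UAS reporters; DMSO is the baseline.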

[14] = target: X-box-binding protein 1 (Homo sapiens) (UniProt P17861); assay: ATG_Xbp1_CIS: Attagene CIS-FACTORIAL HepG2 Assay for human X-box Binding Protein 1 (XBP1) (AID 2282972); settings: HepG2 XBP1 cis-element reporter, Attagene multiplex; actives raise or lower the signal
Summary of the method: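 Read-out: fluorescent reporter mRNA fragments resolved by capillary electrophoresis after RT-PCR. Human HepG2 liver cells carried transfected cis-promoter reporter units and were exposed to chemicals for 24 hours. Gain or loss of signal fitted relative to DMSO baseline.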

[15] = ATG_M_19_TRANS: Attagene TRANS-FACTORIAL HepG2 Assay for M19 Transcription Factor (Internal Marker) (AID 2282974; active = hit-call score of the fitted dose curve at least 0.9, where 1 is the maximum); settings: HepG2 Attagene TRANS-FACTORIAL M19 internal marker reporter
Summary of the method: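 Transfected HepG2 (GAL4-UAS MRTUs), 24 h compound, TriZol RNA, DNase-treated RT, reporter PCR, FAM label, HpaI digest, CE fluorescence; gain vs DMSO.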

[16] = ATG_GAL4_TRANS: Attagene TRANS-FACTORIAL HepG2 Assay for GAL4 (Internal Marker) (AID 2282976; active = hit-call score of the fitted dose curve at least 0.9, where 1 is the maximum); settings: HepG2 Attagene TRANS GAL4 internal marker reporter
Summary of the method: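 In transfected human HepG2 liver cells dosed 24 h, GAL4 reporter mRNA serves as a baseline marker. Detection by RT-PCR with fluorescent capillary electrophoresis, activity fitted upward relative to DMSO.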

[17] = ATG_RORE_CIS: Attagene CIS-FACTORIAL HepG2 Assay for human RAR-related Orphan Receptor Element (RORE) (AID 2282959); settings: HepG2 Attagene cis-factorial RORE reporter, mRNA; actives raise or lower the signal
Summary of the method: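 A 24-hour exposure of transfected HepG2 hepatoma cells precedes RNA isolation and reporter RT-PCR. Labeled products are digested with HpaI and resolved by capillary electrophoresis, with gain or loss of signal scored relative to DMSO.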

[18] = target: Nuclear receptor subfamily 1 group I member 3 (Homo sapiens) (UniProt Q14994); assay: ATG_CAR_TRANS: Attagene TRANS-FACTORIAL HepG2 Assay for human Constitutive Androstane Receptor (CAR) (AID 2282969; active = hit-call score of the fitted dose curve at least 0.9, where 1 is the maximum;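 also: activators raise reporter mRNA above DMSO so AC50 marks induction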); settings: HepG2 Attagene TRANS-FACTORIAL CAR reporter
Summary of the method: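 Transiently transfected HepG2, multiplex TRANS reporters (CAR-Gal4 chimera driving GAL4-UAS reporter). 24 h dosing. Readout: reporter transcript by RT-PCR + capillary electrophoresis, fluorescence intensity; positive direction vs DMSO.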

[19] = target: Estrogen-related receptor gamma (Homo sapiens) (UniProt P62508); assay: ATG_ERRg_TRANS: Attagene TRANS-FACTORIAL HepG2 Assay for human Estrogen-Related Receptor gamma (ERRg) (AID 2282977; active = hit-call score of the fitted dose curve at least 0.9, where 1 is the maximum;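 also: hits increase reporter signal over DMSO so potencies reflect activators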); settings: HepG2 Attagene TRANS reporter, ERRg transactivation
Summary of the method: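 Exogenous NR-Gal4 chimera activity measured as reporter transcript induction after 24 h in transiently transfected HepG2 cells. RNA reverse-transcribed, PCR-amplified, 6-FAM-labelled and resolved by capillary electrophoresis; increase over DMSO baseline.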

Measured: AC50

Sequence of Transcription factor Sp1 (Homo sapiens) (P08047 whole entry, looked up, the tested form may be a part): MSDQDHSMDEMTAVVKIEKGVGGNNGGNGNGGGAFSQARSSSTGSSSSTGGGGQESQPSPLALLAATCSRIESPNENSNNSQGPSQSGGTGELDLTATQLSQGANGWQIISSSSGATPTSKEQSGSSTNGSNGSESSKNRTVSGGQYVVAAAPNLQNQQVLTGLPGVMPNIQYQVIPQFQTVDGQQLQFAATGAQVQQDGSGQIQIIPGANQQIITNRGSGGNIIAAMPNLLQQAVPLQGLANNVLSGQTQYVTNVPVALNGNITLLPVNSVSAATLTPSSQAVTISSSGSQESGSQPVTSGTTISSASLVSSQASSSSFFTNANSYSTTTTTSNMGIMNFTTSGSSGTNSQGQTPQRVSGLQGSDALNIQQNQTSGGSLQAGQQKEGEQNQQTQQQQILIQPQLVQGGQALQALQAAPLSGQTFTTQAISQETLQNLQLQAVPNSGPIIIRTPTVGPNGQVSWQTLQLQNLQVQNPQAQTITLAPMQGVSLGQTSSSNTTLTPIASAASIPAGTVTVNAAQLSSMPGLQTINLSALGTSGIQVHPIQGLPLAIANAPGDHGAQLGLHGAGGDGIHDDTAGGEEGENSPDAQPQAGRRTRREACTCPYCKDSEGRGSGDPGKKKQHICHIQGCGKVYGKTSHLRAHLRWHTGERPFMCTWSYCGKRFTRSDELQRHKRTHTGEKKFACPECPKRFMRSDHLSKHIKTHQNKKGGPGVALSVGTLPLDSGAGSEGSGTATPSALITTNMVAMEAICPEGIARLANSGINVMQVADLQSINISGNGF
Sequence of Estrogen-related receptor gamma (Homo sapiens) (P62508 whole entry, looked up, the tested form may be a part): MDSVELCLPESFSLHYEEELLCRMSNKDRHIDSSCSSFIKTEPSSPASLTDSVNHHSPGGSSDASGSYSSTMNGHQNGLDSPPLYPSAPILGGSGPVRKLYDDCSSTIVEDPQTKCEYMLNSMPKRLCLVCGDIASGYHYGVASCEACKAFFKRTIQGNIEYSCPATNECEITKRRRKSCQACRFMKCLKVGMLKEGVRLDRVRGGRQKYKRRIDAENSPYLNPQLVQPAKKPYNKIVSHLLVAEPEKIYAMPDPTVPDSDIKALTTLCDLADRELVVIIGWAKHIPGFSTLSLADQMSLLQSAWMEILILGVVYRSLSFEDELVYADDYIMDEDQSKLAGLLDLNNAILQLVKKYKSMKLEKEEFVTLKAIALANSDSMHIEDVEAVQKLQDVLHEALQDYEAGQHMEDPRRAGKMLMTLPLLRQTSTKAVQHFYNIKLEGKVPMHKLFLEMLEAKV
Sequence of X-box-binding protein 1 (Homo sapiens) (P17861 whole entry, looked up, the tested form may be a part): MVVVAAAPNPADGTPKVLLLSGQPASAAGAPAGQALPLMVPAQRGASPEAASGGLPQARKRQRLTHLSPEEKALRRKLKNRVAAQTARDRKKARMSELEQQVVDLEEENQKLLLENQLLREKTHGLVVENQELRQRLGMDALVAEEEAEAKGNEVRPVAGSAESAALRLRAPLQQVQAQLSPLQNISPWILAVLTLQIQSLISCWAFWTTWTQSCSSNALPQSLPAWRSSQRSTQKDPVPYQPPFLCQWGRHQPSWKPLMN
Sequence of Signal transducer and activator of transcription 3 (Homo sapiens) (P40763 whole entry, looked up, the tested form may be a part): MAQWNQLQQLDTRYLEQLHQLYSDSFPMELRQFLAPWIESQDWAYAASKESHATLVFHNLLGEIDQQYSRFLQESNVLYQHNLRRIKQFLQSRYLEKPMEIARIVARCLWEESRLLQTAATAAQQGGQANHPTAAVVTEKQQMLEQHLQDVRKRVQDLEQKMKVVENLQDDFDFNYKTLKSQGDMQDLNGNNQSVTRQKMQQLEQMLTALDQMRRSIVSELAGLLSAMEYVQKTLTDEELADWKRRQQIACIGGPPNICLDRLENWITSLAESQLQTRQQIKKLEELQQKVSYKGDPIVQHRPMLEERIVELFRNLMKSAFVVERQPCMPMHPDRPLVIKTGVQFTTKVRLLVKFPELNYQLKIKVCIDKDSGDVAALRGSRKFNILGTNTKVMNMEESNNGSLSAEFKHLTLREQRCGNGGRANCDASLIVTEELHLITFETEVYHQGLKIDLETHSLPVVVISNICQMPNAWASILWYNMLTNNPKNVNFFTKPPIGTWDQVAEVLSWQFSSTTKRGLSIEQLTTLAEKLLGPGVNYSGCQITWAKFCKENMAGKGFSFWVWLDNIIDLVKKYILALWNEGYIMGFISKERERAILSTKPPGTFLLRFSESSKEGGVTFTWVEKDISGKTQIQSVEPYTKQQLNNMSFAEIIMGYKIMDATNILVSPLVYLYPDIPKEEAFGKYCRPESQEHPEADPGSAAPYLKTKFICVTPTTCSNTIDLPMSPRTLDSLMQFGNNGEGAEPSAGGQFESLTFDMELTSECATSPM
Sequence of Estrogen receptor (Homo sapiens) (P03372 whole entry, looked up, the tested form may be a part): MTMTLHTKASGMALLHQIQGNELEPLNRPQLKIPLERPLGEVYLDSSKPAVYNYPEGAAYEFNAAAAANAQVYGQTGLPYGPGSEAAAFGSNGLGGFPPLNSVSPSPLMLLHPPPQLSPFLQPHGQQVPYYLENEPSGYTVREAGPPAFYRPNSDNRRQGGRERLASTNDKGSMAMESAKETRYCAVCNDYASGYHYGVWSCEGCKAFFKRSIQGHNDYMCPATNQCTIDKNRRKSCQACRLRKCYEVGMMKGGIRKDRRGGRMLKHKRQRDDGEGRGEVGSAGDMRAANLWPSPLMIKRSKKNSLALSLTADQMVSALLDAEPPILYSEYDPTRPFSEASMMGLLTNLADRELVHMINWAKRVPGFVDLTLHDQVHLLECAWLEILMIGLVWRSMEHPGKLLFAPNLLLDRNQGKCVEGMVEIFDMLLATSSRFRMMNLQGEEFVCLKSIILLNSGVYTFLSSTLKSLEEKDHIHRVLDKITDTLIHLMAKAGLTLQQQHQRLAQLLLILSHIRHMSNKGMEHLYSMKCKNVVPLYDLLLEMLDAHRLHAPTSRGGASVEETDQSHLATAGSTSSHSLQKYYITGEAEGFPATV
Sequence of Paired box protein Pax-6 (Homo sapiens) (P26367 whole entry, looked up): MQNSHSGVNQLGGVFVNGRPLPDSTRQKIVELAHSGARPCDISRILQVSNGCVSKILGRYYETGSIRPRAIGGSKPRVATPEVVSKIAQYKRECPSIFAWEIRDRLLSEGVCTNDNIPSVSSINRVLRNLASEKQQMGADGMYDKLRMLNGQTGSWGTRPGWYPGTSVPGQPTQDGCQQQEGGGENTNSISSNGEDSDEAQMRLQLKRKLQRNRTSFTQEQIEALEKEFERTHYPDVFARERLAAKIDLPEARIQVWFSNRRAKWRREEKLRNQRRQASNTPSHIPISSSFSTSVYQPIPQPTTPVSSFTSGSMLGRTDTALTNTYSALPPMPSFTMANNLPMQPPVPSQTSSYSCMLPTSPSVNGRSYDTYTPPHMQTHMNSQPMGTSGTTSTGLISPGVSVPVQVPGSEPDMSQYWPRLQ
Sequence of Nuclear receptor subfamily 1 group I member 3 (Homo sapiens) (Q14994 whole entry, looked up, the tested form may be a part): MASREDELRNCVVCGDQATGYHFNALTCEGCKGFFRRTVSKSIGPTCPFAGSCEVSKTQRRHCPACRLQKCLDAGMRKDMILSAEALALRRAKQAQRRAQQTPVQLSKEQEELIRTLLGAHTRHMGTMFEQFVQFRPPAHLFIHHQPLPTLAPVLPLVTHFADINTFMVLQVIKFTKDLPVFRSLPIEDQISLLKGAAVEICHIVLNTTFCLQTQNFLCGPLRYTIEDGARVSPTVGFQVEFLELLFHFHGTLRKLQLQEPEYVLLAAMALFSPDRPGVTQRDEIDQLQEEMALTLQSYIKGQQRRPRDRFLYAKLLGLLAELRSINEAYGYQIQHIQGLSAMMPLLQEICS

CC(CC=O)c1ccccc1 (stereo not drawn)
inactive: [1] | [3] | [4] | [5] | [6] | [7] | [8] | [9] | [10] | [11] | [13] | [14] | [15] | [16]
active: [2] 4.15 µM | [12] 7.03 µM

Nc1ccc2cc3ccccc3cc2c1
inactive: [1] | [3] | [17] | [4] | [5] | [7] | [9] | [10] | [11] | [12] | [18] | [14] | [16]
active: [2] 13.2 µM | [13] 6.94 µM

O=C(C(Cl)Cl)N1CCOC12CCCCC2
active: [1] 13.1 µM | [8] 12 µM
inactive: [2] | [3] | [4] | [5] | [6] | [7] | [9] | [10] | [11] | [12] | [14]

COC(=O)c1ccc2cc(C(=O)OC)ccc2c1
inactive: [1] | [2] | [3] | [17] | [4] | [6] | [7] | [8] | [9] | [10] | [11] | [13] | [14] | [19]

C=CC(C)(C)C
inactive: [1] | [2] | [3] | [17] | [4] | [6] | [8] | [9] | [10] | [11] | [12] | [14] | [15] | [16] | [19]

Clc1nc2ccccc2s1
inactive: [1] | [2] | [3] | [17] | [4] | [6] | [7] | [8] | [9] | [10] | [11] | [12] | [14] | [16]

CCCCCCCCCCCCCCCC[N+](C)(C)CC
inactive: [1] | [2] | [3] | [4] | [5] | [8] | [10] | [14]
active: [17] 8.95 µM | [9] 5.99 µM | [12] 9.07 µM | [19] 9.59 µM

Cc1cc(C)c(C)cc1C
inactive: [1] | [2] | [3] | [17] | [4] | [6] | [7] | [8] | [9] | [10] | [11] | [12] | [13] | [14] | [15]

CN(C)c1ccc(C(=N)c2ccc(N(C)C)cc2)cc1
active: [1] 3.16 µM | [2] 5.82 µM | [17] 1.28 µM | [9] 9.76 µM | [12] 1.29 µM | [14] 1.21 µM
inactive: [3] | [4] | [6] | [7] | [8] | [10] | [11] | [13]
